PMC5540273 (PLoS ONE, 2017)

System: TBK1
Conditions: concentration: 1 μM, replicates: in singlicate; n = 1
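Also: KINOMEscan kinase panel screen.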

Row | SMILES | %Inh
1 | O=c1[nH]cc(-c2ccc(N3CCOCC3)cc2)c2sc(-c3cn[nH]c3)cc12 [GSK2276055] | 25%
2 | Cn1cc(-c2ccc3c(c2)CCN3C(=O)Cc2cccc(F)c2)c2c(N)ncnc21 [GSK2603358] | 19%
3 | CN1CCN(CCCNc2nccc(-c3c(-c4ccc(F)cc4)nn4cc(C(F)(F)F)ccc34)n2)CC1 [GW621581] | 0%
4 | Cc1ccc(C(=O)Nc2ccc(Nc3ccnc4cc(-c5nccs5)ccc34)cc2O)cc1.Cl [GW494702] | 0%
5 | CC(C)(C)c1ccc2nccc(Nc3cccc(O)c3)c2c1 [GW856795] | 14%
6 | Nc1n[nH]c2cnc(-c3ccccc3)cc12 [SB-642124] | 1%
7 | CCc1ccc(-c2ccc3c(c2)-c2c(cnn2C)S(=O)(=O)N3C)cc1 | 8%
8 | O=C(Nc1n[nH]c2nc(-c3ccc(O)cc3)ccc12)C1CC1 [SB-710363] | 19%
9 | CC(=O)N1CCN(c2ccc(Nc3nccc(-c4sc(C(C)C)nc4-c4cccc(NS(=O)(=O)c5cccc(Cl)c5)c4)n3)cn2)CC1 [GSK1660437] | 2%
10 | c1ccc(-c2n[nH]cc2Nc2ccnc3ccccc23)nc1 [GW694077] | 0%
11 | Oc1cc(Nc2ccnc3cc(I)ccc23)ccc1F [GW552771] | 0%
12 | COc1ccc(Nc2nccc(N3CCC(NC(=O)Nc4cccc(OC)c4)C3)n2)cc1 (stereo not shown) [GSK1379742] | 6%
13 | COc1cc(Nc2nccc(-c3c(-c4cccc(NC(=O)c5c(F)cccc5F)c4)nn4ccccc34)n2)cc(OC)c1OC [GSK323521] | 3%
